# Laboratory results from PubChem BioAssay (NCATS).
# Unmarked numbers belong to inactive results. Results filed as inconclusive are left out. Where a call stands in place of a potency, no number is given. Calls of active or inactive are those of the source. Unless noted, calls follow the shape of the dose curve; as a rule, active = well fitted curve in the direction sought with a large enough effect; inconclusive = small, poorly fitted or top-dose-only effect, or another doubt; inactive = no such curve, though single readings can be large; an effect the other way counts as inactive or inconclusive.
# Key:
# [1] = target: Cytochrome P450 1A2 (Homo sapiens) (UniProt P05177); assay: p450-cyp1a2 (AID 410; calls by dose curve; also: potency is read from the fitted curve at half-maximal effect)
# Method in brief: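 20nM CYP1A2 with 100uM Luciferin-ME (at Km) in 100mM KPO4; compound preincubated 10 min, NADPH regeneration added, 60 min at room temperature. Luciferin quantified by luminescence after detection reagent; normalized to 57 uM furafylline.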
# [2] = target: Glucocorticoid receptor (Homo sapiens) (UniProt P04150); assay: GR-GFP Redistribution (AID 450;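 active = compounds whose dose series gives a full or clear partial fitted curve of increased nuclear translocation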; also: potency is read from the fitted curve at half-maximal effect); conditions: U2OS GR-GFP nuclear translocation, laser cytometry, 2 h
# [3] = target: Glucocorticoid receptor (Homo sapiens) (UniProt P04150); assay: GR-EFC Redistribution (AID 451; calls by dose curve; also: potency is read from the fitted curve at half-maximal effect); conditions: CHO-K1 GR-EFC translocation, beta-gal luminescence, 2 h
# Method in brief: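 Translocation of GR-ED fusion to nuclear EA restores b-gal, read by luminescence after 1 h room-temperature detection. Engineered CHO-K1 biosensor cells, 1,000/well, exposed 2 h at 37 C to titrations up to 46 uM final.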
# [4] = target: Mitogen-activated protein kinase 10 (Mus musculus) (UniProt Q61831); assay: JNK3 AlphaScreen Assay (AID 530; active = well fitted curve in either direction with a large enough effect, not every such curve was filed as active;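 also: kinase came from lysate of stimulated human HepG2 cells; signal reports phosphorylation of biotinylated GST-cJun 1-79 at Ser73 with 10 µM ATP; series mostly up to about 57 µM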)
# Method in brief: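 Compound titrations were preincubated 15 minutes at room temperature with substrate, antibody and pre-activated JNK3-containing HepG2 lysate. Reactions were started with 10 uM ATP and stopped with EDTA-containing bead buffer for AlphaScreen detection.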
# [5] = target: Cytochrome P450 3A4 (Homo sapiens) (UniProt P08684); assay: qHTS Assay for Inhibitors and Substrates of Cytochrome P450 3A4 (AID 884); also: potency is read from the fitted curve at half-maximal effect; nearly all actives have a fitted effect of over 50% in size
# Method in brief: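 20 nM human CYP3A4 with 25 uM Luciferin-PPXE (at KM) in 200 mM KPO4, preincubated 10 min with compound; NADPH regeneration started a 60 min RT reaction. Luciferin detected by luminescence, normalized to 57 uM ketoconazole as full inhibition.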
# [6] = target: Ubiquitin carboxyl-terminal hydrolase 1 (Homo sapiens) (UniProt O94782); assay: Inhibitors of USP1/UAF1: Pilot qHTS (AID 504865);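 also: rhodamine fluorescence freed from ubiquitin-rhodamine substrate followed over time; top concentration of the series differs between compounds; nearly all actives have a fitted effect of over 35% in size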
# Method in brief: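 Enzyme-free wells gave the negative control, while test wells held 1nM USP1/UAF1 preincubated with compound for 15 min at room temperature. Ub-Rho at 150nM final started the reaction, and fluorescence at 480/540 nm was recorded kinetically.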
# [7] = target: DNA dC->dU-editing enzyme APOBEC-3G (Homo sapiens) (UniProt Q9HC16); assay: qHTS for inhibitors of Vif-A3G interactions: Validation (AID 588379)
# Method in brief: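 HeLa cells stably expressing Vif and A3G-eYFP, 700 cells/well, incubated overnight at 37 deg C, then exposed to compound overnight at 37 deg C. Inhibition of Vif-mediated degradation read as increased yellow fluorescence (Ex 488/Em 500-530) by laser-scanning cytometry.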
# [8] = Primary qHTS for small molecule stabilizers of the endoplasmic reticulum resident proteome: Secreted ER Calcium Modulated Protein (SERCaMP) assay (AID 1508630)
# Method in brief: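 GLuc-SERCaMP-expressing SH-SY5Y cells, pretreated 16 h with compound, are challenged with thapsigargin to empty ER calcium stores; after 4 h, coelenterazine is added directly to the medium and luminescence is imaged.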
# Sequence of Glucocorticoid receptor (Homo sapiens) (P04150 whole entry, looked up, the tested form may be a part): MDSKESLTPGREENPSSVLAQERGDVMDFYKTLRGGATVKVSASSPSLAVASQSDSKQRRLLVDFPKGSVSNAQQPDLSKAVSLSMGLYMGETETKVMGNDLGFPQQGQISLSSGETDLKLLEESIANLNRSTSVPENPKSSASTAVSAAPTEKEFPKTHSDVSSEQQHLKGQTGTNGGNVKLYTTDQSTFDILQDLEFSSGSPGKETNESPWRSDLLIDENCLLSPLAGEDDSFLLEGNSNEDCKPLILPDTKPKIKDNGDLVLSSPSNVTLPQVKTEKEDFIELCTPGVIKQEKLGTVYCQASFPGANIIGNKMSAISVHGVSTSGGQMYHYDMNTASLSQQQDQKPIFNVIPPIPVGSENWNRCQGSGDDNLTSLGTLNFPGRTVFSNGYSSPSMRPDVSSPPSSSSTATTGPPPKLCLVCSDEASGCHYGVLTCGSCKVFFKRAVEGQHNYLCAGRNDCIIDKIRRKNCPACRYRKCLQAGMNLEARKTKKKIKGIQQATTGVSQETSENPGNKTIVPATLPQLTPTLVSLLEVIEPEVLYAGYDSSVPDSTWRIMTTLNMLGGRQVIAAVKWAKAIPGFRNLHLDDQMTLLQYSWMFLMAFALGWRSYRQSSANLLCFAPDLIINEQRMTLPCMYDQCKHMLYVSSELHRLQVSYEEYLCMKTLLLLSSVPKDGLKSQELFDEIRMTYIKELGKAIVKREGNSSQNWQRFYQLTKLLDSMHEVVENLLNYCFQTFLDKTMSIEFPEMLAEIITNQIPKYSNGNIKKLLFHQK
# Sequence of Cytochrome P450 1A2 (Homo sapiens) (P05177 whole entry, looked up): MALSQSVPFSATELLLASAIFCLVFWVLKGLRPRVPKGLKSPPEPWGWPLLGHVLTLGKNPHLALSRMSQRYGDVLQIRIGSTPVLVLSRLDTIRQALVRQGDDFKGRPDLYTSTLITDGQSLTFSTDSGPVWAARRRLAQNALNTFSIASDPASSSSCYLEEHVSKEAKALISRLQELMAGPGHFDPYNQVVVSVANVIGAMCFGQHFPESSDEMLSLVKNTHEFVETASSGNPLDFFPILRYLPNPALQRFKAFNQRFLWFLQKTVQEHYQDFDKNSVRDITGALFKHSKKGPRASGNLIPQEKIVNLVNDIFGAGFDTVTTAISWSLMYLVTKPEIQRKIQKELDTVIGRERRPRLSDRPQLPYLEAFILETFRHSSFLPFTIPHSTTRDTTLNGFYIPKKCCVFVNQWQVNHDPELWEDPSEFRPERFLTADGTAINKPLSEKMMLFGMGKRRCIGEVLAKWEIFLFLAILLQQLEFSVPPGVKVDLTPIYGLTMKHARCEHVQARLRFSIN
# Sequence of DNA dC->dU-editing enzyme APOBEC-3G (Homo sapiens) (Q9HC16 whole entry, looked up): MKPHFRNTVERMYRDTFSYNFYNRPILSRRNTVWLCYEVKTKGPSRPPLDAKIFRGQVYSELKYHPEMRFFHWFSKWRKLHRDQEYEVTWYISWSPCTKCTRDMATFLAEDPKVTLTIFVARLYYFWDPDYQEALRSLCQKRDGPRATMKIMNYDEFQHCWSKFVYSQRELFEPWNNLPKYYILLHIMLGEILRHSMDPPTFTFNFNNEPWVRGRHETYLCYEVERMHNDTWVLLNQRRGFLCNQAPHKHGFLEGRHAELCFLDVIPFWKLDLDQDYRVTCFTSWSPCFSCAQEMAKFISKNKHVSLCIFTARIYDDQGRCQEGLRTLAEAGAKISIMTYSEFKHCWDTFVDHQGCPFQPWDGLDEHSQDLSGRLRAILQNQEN
# Sequence of Cytochrome P450 3A4 (Homo sapiens) (P08684 whole entry, looked up): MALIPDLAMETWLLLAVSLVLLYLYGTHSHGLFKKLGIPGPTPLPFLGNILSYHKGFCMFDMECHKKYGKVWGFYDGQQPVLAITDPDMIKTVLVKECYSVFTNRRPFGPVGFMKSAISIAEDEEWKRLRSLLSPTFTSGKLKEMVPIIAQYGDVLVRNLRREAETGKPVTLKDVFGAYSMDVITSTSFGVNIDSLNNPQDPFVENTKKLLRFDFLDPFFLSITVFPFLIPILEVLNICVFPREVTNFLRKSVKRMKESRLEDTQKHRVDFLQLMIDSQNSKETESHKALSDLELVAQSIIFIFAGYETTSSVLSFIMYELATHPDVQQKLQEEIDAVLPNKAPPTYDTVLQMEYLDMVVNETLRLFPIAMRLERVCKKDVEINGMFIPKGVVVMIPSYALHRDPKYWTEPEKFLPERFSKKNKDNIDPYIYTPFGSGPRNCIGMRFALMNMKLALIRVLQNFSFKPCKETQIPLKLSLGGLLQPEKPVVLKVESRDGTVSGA
# Sequence of Ubiquitin carboxyl-terminal hydrolase 1 (Homo sapiens) (O94782 whole entry, looked up): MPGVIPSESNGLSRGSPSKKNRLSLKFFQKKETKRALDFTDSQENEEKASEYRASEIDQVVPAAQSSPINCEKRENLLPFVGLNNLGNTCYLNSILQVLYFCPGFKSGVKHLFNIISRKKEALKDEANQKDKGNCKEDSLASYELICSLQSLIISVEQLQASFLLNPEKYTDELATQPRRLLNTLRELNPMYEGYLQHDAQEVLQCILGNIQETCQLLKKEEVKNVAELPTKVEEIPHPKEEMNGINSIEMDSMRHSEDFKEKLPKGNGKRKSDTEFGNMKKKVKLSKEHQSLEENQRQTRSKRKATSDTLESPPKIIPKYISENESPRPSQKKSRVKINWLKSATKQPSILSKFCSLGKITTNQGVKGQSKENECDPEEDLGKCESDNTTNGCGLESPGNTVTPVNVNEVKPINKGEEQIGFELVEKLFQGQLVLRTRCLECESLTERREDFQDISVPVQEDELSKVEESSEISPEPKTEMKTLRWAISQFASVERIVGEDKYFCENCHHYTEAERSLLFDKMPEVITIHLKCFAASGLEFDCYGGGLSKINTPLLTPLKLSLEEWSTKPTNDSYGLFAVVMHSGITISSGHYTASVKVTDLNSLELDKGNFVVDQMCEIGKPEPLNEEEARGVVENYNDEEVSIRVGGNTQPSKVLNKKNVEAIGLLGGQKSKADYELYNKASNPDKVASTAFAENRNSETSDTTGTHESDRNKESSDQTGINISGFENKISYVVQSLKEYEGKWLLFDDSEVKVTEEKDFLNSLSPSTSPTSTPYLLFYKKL
compound,measurement,setting,value
NC(=NCCc1ccc(I)cc1)SCCCc1cnc[nH]1,Potency,[1],15.8 µM (active)
same,Potency,[2],> 46 µM
same,Potency,[3],> 46 µM
same,outcome,[4],inactive
same,Potency,[5],0.794 µM (active)
same,Potency,[6],inactive
same,Potency,[7],inactive
same,Potency,[8],inactive
